The list is not random: actives were taken first. Their share in the collection is about 12%.
USP8 inh: inhibitors of human USP8 deubiquitinase. P40818. purified USP8, Ub-rhodamine cleavage fluorescence, 30 min. inhibition, % at 20 µM. actives 4.2% (n = 47,000)
USP30 block: blocks human USP30 ubiquitin-rhodamine cleavage; actives 5.3% (n = 47,000); inhibition, % at 25 µM; Q70CQ3; AID 1645860; purified USP30, Ub-rhodamine cleavage fluorescence
USP17 block: human USP17-like deubiquitinase inhibition | A8MUK1 | purified USP17, Ub-rhodamine cleavage fluorescence, 3 h | inhibition, % at 50 µM | actives 6.5% (n = 47,000) | AID 1645855
Target sequence (A8MUK1 whole entry, looked up): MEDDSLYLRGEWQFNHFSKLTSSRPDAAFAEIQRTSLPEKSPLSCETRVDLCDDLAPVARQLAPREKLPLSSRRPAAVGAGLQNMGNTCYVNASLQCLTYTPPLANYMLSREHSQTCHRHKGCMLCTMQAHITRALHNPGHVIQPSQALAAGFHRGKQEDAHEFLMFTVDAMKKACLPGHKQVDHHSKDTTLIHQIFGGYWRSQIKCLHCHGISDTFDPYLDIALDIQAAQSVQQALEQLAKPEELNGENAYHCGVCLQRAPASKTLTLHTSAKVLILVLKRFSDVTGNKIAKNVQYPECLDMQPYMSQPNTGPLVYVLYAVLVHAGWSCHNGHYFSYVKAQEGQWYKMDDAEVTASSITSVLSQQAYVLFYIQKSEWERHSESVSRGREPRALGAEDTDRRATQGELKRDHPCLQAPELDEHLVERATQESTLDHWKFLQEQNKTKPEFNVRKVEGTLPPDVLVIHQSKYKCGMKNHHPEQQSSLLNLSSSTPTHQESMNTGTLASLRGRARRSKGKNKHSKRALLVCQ
Large screens that a line does not name were inactive. No stated cut-off is given here; in the data, active means inhibition above about 30%; inactive means the rest.

CCCCN(c1ccccc1)S(=O)(=O)c1ccc(N2CCCCS2(=O)=O)cc1	none
Cc1cc(N2CCN(c3ncccn3)CC2)nc2ccc(NC(=O)C3CCC(C(C)(C)C)CC3)cc12 (configuration not stated)	none
OCCSc1nnc(N2CCCC2)n1-c1cccc(Cl)c1	none
Cc1ccccc1NC(=O)Nc1cccc(-c2nnc(-c3ccccc3)o2)c1	USP8 inh 51
Cc1ccc(NC(=O)/C=C/c2cccc(C(F)(F)F)c2)c(O)c1	USP30 block 45, USP17 block 58
Cc1ccc(NC(=O)N2CCC(c3nc(C(=O)N(C)C)c(C)o3)CC2)cc1Cl	none
CCc1cc(C(F)(F)F)n2nc(C3CCN(C(=O)c4ccccc4F)C3)cc2n1 (configuration not stated)	none
CC(OC(=O)c1ccc2c(c1)OCCO2)C(=O)NCC1CCCCC1 (configuration not stated)	USP30 block 53.1
CC1CS(=O)(=O)N(c2ccc(C(=O)N3CCN(c4ccccc4F)CC3)cc2)C1=O (configuration not stated)	none
COc1cc(C)c2c(=O)c3c(oc2c1)C(=O)c1c(O)c(OC)cc(O)c1C3=O	USP17 block 71.0
O=C(NCc1cccnc1)c1csc(Cc2ccccc2Cl)n1	none
COc1ccc(Cn2c(C(=O)O)c(CNCc3cccs3)c3ccccc32)cc1	none
CCCCN(CC)c1ncnc2c1sc1nc(-c3ccco3)c3c(c12)CC(C)(C)OC3	USP8 inh 59, USP17 block 53
O=C(O)c1cc(-c2ccc3c(c2)OCCO3)nc2c(C(=O)O)cccc12	none
COc1cc(NC(=O)CCC(=O)Nc2ccc3nc(N4CCOCC4)cc(C)c3c2)cc(OC)c1OC	none
Cn1nccc1C(=O)N[C@@H]1C[C@@H](Oc2ccccc2)[C@H](O)[C@H]1N1CCC(O)CC1	none
O=C(c1ccc(-c2cncnc2)nc1)N1CCN(c2ccccc2F)CC1	none
O=C(Nc1ccccc1)c1c(O)c2cccnc2n(-c2ccc(F)cc2)c1=O	none
Cc1cccc(CNC(=O)c2cc3occc3c(Nc3ccc(F)cc3)n2)c1	none
COc1ccccc1CC(=O)N1CCC(c2nn(CCN)c3nccnc23)C1 (configuration not stated)	USP30 block 34.6
O=C(Nc1ccc(Sc2cccc(C(F)(F)F)c2)cc1)c1ccc(F)cc1	none
O=C(NCc1ccc(F)cc1)C1CCCCN1S(=O)(=O)c1ccccc1 (configuration not stated)	none
COc1ccc(NC(=O)c2c(NC(=O)Cc3ccccc3)sc3c2CCC(C)C3)cc1 (configuration not stated)	none
CC(C(=O)Nc1ccc(F)cc1)C1CCN(C(=O)Nc2ccccc2)CC1 (configuration not stated)	none
CO[C@H]1OC(=O)C=C2C1=C[C@H]1OC(=O)[C@@]3(C)CCC[C@@]2(C)[C@@H]13	none
CCCc1noc(-c2ccc(-n3cnc(C(=O)N4CCCC4)c3)nc2)n1	none
Cc1nn(-c2nc3ccccc3n2C)c2c1C(c1ccsc1)CC(=O)N2 (configuration not stated)	none
CN1CCN(c2ccccc2NC(=O)C(Sc2ccccc2)c2ccccc2)CC1 (configuration not stated)	none
COc1cc(OC)cc(N2C(=O)N(CC(=O)c3ccc(Br)cc3)c3ccccc3S2(=O)=O)c1	USP8 inh 33, USP17 block 30
CC(OC(=O)c1ccc2c(c1)OCO2)C(=O)NCC1CCCCC1 (configuration not stated)	USP30 block 53.7, USP17 block 53.8
COc1ccc(CN2C[C@@H]3C[C@]3(c3ccccc3)C(=O)c3ncccc32)cc1	USP8 inh 84, USP17 block 60
CCc1ccc(NC(=O)c2nnn(-c3cccc(C)c3)c2C)cc1	none
COc1c(O)cc(CC(=O)O)c(C(C)=O)c1O	USP30 block 34, USP17 block 81
COCCn1c(SCC(=O)Nc2ccc(NC(=O)c3ccco3)c(OC)c2)nc2ccccc2c1=O	none
CCCCCCCc1cc(O)cc(OC(=O)c2c(CCCCCCC)cc(O)cc2O[C@H]2O[C@H](C(O)CO)[C@@H](O)[C@@H]2O)c1 (some centres not stated)	USP17 block 40
Cc1ccc(OC(C)C(=O)N2CCN(Cc3cc(=O)n4ccsc4n3)CC2)cc1 (configuration not stated)	none
Cc1ccc(C)c(NC(=O)COc2coc(CN3CCc4ccccc4C3)cc2=O)c1	none
CC(O)c1nc2ccccc2n1CC(=O)N1CCCCC1 (configuration not stated)	none (no result: USP30 block)
Cc1ccccc1NC(=O)C1CCCN(c2nnc3cccc(C)n23)C1 (configuration not stated)	none
COCCCNC(=O)COc1c(-c2ccc(OC)cc2)oc2ccccc2c1=O	USP30 block 49
CCCCC(=O)N1c2ncnn2C(c2ccccc2OC)CC1c1ccc(C)cc1 (configuration not stated)	none
O=C(COc1ccc(Cl)cc1)Nc1ccc(-c2cn3cccnc3n2)cc1	USP8 inh 53, USP17 block 35
Cc1cccc2nc(C(F)(F)F)cc(=O)n12	none
Fc1cccc(-n2cc(-c3noc(-c4ccncc4)n3)nn2)c1	none
Cc1ccc(N2CCCS2(=O)=O)cc1NC(=O)COc1ccccc1F	USP30 block 34
CCOc1ccc(NC(=O)CN2CCN(Cc3cccc(C)c3)S2(=O)=O)cc1	none
O=C(NCc1ccccc1)c1c(O)c2cccnc2n(-c2ccccc2)c1=O	none
O=C(Nc1cccc(-c2nc(-c3ccc(=O)[nH]c3)no2)c1)c1ccco1	USP8 inh 63
COc1ccc(CN(Cc2nc(N)nc(Nc3ccccc3C)n2)C2CC2)cc1	none
CSc1nc2ncc3c(=O)n(CCN4CCOCC4)ccc3n2n1	none
COc1cccc(-c2nc(-c3cn(Cc4ccc(C)cc4)nn3)no2)c1	none
N#Cc1ccc(-c2nc3c(C#N)c(-c4ccc5c(c4)OCO5)ccn3n2)cc1	none
COc1ccc(-c2ccnc(SCC(=O)Nc3ccccc3F)n2)cc1	USP30 block 65, USP17 block 71
COc1ccc(CNCc2c(C(=O)O)n(Cc3ccc(F)cc3Cl)c3cc(C)ccc23)cc1	USP30 block 62.6, USP17 block 57.2
COc1ccc(-c2noc(-c3cccc(OCC(=O)Nc4cccc(C)n4)c3)n2)cc1	none
Cc1cc(C)n(CCCNC(=O)c2ccc(Cl)c([N+](=O)[O-])c2)n1	none
Cc1ccc(C)c(NC(=O)C(Sc2nnc(C)n2Cc2ccccc2)c2ccccc2)c1 (configuration not stated)	USP30 block 30 (no result: USP17 block)
Cc1ccc(NC(=O)c2cc(=O)n(C)c3c2c(=O)n(C)c(=O)n3C)cc1C	USP17 block 43.6
COc1cccc(Cn2nc(C(=O)O)c3ccccc3c2=O)c1	none
CC(C)OC(=O)c1cc2c(ccn2-c2ccc(F)cc2)n1CC(=O)N(C)C1CCCCC1	USP8 inh 60.4
COC(=O)c1nn(-c2ccc(Cl)cc2)c(=O)cc1Sc1ccc(C)cc1	USP8 inh 53
O=C(Nc1nnc(C2CCCCC2)s1)c1cccc(S(=O)(=O)N2CCOCC2)c1	none
COC(=O)c1cn(CC(=O)NCCOc2ccc(Cl)cc2)c2ccccc12	USP30 block 44.4
O=c1ccc(-c2noc(-c3cccc4[nH]ccc34)n2)c[nH]1	none
COc1ccc(N2CCN(CCCNC(=O)c3ccc4c(=O)n(CCc5ccccc5)c(=O)[nH]c4c3)CC2)cc1	none
O=C(NCc1cccnc1)c1cnn2c(C(F)(F)F)cc(-c3ccc(F)cc3)nc12	USP30 block 56, USP17 block 36
COc1ccc(CNC(=O)[C@H](C)NC(=O)C2CCN(C(=O)[C@H](Cc3ccccc3)NC(=O)OC(C)(C)C)CC2)cc1	none

Compound activity (PubChem BioAssay)
